p53null 32C tox: selectivity test: cytotoxicity in p53 null cells, permissive temperature | AID 903 | Potency, µM (top dose mostly 46.1 µM), for the others: at the top dose activity change, negative = cytotoxicity, most hits filed as cytotoxic | 55,000 compounds, 0.62% hits | H1299-neo p53 null cells, ATP luminescence, 24 h, 32C;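 further: 0% = DMSO only and -100% = full killing by 100 µM tamoxifen; nearly all actives have a fitted effect of over 55% in size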
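AC50 values derive from Hill modelling of qHTS concentration-response data (up to 46 uM) in H1299-neo cells. Cells were treated 24 h at 32C following overnight attachment at 37C; viability was read as cellular ATP.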
FH mod: Identification of activators of human fumarate hydratase by quantitative high-throughput screening. Fumarate hydratase, mitochondrial (Homo sapiens), P07954. FH coupled MDH/diaphorase resazurin fluorescence, 15 min. Potency, µM (top dose mostly 79.9 µM), without a hit: at the highest dose activity change, negative = inhibition, actives largely listed as inhibitors. 54,000 compounds, 0.22% hits. AID 1347055, 2019; further: the screen sought activators but most active calls are inhibition curves; nearly all actives have a fitted effect of over 45% in size
Target sequence (P07954 whole entry, looked up): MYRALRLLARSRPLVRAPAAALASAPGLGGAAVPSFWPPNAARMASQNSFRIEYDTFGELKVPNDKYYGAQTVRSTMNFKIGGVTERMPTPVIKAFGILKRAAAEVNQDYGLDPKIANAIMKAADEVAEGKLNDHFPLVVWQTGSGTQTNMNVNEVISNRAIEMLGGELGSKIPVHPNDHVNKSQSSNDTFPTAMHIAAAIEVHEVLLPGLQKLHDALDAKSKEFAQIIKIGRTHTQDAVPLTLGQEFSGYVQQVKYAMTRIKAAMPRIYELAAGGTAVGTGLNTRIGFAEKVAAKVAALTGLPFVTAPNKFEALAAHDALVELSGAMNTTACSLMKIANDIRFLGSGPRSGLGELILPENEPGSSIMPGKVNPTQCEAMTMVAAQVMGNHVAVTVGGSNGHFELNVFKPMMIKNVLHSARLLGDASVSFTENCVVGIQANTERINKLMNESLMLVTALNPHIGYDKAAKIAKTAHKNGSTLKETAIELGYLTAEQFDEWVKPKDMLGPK
NTMT1 inh: NTMT1 methyltransferase inhibition; Q9BV86; Potency, µM (top dose mostly 114 µM), for inactives: at the top dose activity change, negative = inhibition, most hits filed as inhibitors; NTMT1 MTase-Glo SAH luminescence, purified enzyme; AID 1645870; 59,000 compounds, 2.5% hits;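 further: plate controls were DMSO vehicle for no effect and no enzyme for full effect; nearly all actives have a fitted effect of over 65% in size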
p53null 39C kill: kills p53 null cells at the nonpermissive temperature; H1299 p53-null (neo) cells, 39C, ATPlite viability, 24 h; Potency, µM (doses to about 46.1 µM), for the others: at the top dose activity, negative = cell killing, hits mostly cytotoxic; 55,000 compounds, 0.97% hits;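 further: 0% = DMSO only and -100% = full killing by 100 µM tamoxifen; nearly all actives have a fitted effect of over 50% in size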
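ATP-luminescence viability readout (ATPlite, 20 min RT) after 24 hr compound treatment at 39C of H1299-neo or H1299-p53A138V cells; titration up to 46 uM; normalized to DMSO and 100 uM tamoxifen; Hill-fit AC50.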
SKOV3 invasion: ovarian cancer metastasis inhibition, 3D TME model; 46,000 compounds, 0.1% hits; Potency, µM (top dose mostly 45.8 µM), for the others: at the top dose activity change, negative = inhibition, hits mostly inhibitors; SKOV3ip1-GFP adhesion/invasion on 3D omental model, fluorescence;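 further: plate controls were DMSO wells for no effect and tomatine positive control wells for full effect; nearly all actives have a fitted effect of over 65% in size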
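Adhesion/invasion was scored as fixed GFP-labeled SKOV3ip1 cell counts (488/509 nm), normalized to DMSO and tomatine controls. Cancer cells in serum-free medium, with four compound doses (0.36-46 umol/L), sat 2 hr at RT then 16 hr at 37 C on a 48 hr fibroblast/mesothelial/ECM culture.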
An asterisk follows results filed as active; ! = not confirmed by another sample; [ ] = another dose, or the depositor's remark. This is one part of a sample in which hits are shown more often than they occur. The call rests on the fitted dose curve; in most records, active means well fitted curve in the direction sought with a large enough effect; inconclusive means small, poorly fitted or top-dose-only effect, or another doubt; inactive means no such curve, though single readings can be large; an effect the other way counts as inactive or inconclusive. Unless noted, on the % scale 0 is the no-effect control and ±100 the full control effect; potency means the concentration at half of the fitted maximal effect.

`Cc1cccc(NC(=O)Cn2cc(C(=O)c3ccco3)c3ccccc32)c1C` gave p53null 32C tox 1%, FH mod 1%, NTMT1 inh 79µM*, p53null 39C kill -20% and SKOV3 invasion -6%.
`CCCCN(C)C(=O)Cn1nc(-c2ccncc2)ccc1=O` gave NTMT1 inh 7%.
CCc1cccc(-n2nnc(-c3nsc(NC(=O)c4cccs4)n3)c2C)c1 was read as p53null 32C tox -5%, FH mod 24%, NTMT1 inh 0%, p53null 39C kill 10µM* and SKOV3 invasion 0%.
Screening Cc1c(C(=O)Nc2ccc(C(=O)O)cc2)nnn1-c1ccccc1 returned p53null 32C tox 13µM*, FH mod -3%, NTMT1 inh 0%, p53null 39C kill inconclusive and SKOV3 invasion -2%.
`CCC(C)/C=C(C)/C=C/C1=CC2=C(Cl)C(=O)C(C)(OC(C)=O)C(=O)C2=CN1C(CCCN=C(N)N)C(=O)O` (centres undefined) gave FH mod 3%[53.3 µM] and NTMT1 inh -3%[29.8 µM].
Screening Brc1c(Br)c(Br)c2n[nH]nc2c1Br returned FH mod 32µM* and NTMT1 inh 11µM*.
`COc1ccccc1NC(=O)CCS(=O)(=O)c1cc2c3c(c1)CCN3C(=O)CC2` gave p53null 32C tox -3%, FH mod 11%, NTMT1 inh -2%, p53null 39C kill -9% and SKOV3 invasion inactive.
`C=C(C)C1CC(O)C(C)C12CC(O)C1(C)OC1C2O` (centres undefined) gave FH mod inconclusive and NTMT1 inh 14%[57.5 µM].
CCCCNC(=O)CN1CCN(c2ncc(NC(=O)c3ccc(Cl)cc3)cc2C(=O)O)CC1 was read as p53null 32C tox -7%, FH mod -30%, NTMT1 inh 40µM*, p53null 39C kill 7% and SKOV3 invasion inactive.
`CCC(C(=O)Nc1c(C)cc(C)cc1C)n1c(=O)c(-c2ccccc2NC(C)=O)nc2ccccc21` (centres undefined) gave p53null 32C tox -2%, FH mod -8%, NTMT1 inh 89µM*, p53null 39C kill 21% and SKOV3 invasion 2%.
`CCOC(=O)C1CCN(C(=O)c2ccc3c(c2)sc2nc(-c4ccc(C)cc4)cn23)CC1` gave p53null 32C tox 7%, FH mod inconclusive, NTMT1 inh 1%, p53null 39C kill 20% and SKOV3 invasion 0%.
CCc1ccc(C2CC(=O)Nc3cc4c(cc32)OCO4)cc1 (centres undefined) was read as p53null 32C tox 14%, FH mod -6%, NTMT1 inh 89µM*, p53null 39C kill 3% and SKOV3 invasion inactive.
Screening COC(=O)C1=CO[C@@H](O[C@@H]2O[C@H](CO)[C@@H](O)[C@H](O)[C@H]2O)[C@H]2[C@@H]1CC(OC)O[C@@H]2C (some centres undefined) returned FH mod 0%[53.3 µM] and NTMT1 inh -17%[29.8 µM].
`CCOc1ccc(CN2CCc3nc(N4CCN(c5ncccn5)CC4)ncc3C2)cc1OC` gave p53null 32C tox 9%, FH mod -4%, NTMT1 inh -2%, p53null 39C kill -10% and SKOV3 invasion -6%.
CC1(COc2ccc3c(c2)ncn3-c2ccc3cccc(N4CCC(N)CC4)c3n2)COC1 was read as FH mod 2%, NTMT1 inh 22µM*! and SKOV3 invasion -4%.
`Cc1ccc(C)c(N2CCN(C(=O)NCc3noc4ccccc34)CC2)c1` gave p53null 32C tox -6%, FH mod -7%, NTMT1 inh -2%, p53null 39C kill -10% and SKOV3 invasion 7%.
COc1ccc([C@@H](O)[C@@H](C)Oc2ccc([C@H]3O[C@H](c4ccc(O[C@H](C)[C@H](O)c5ccc(OC)c(OC)c5)c(OC)c4)[C@H](C)[C@H]3C)cc2OC)cc1OC was read as NTMT1 inh 10%.

Source: PubChem BioAssay (National Center for Advancing Translational Sciences (NCATS))
